Inconclusive results are not listed. Active and inactive are the calls of the source. Unless noted, calls come from the whole dose curve; as a rule, active = well fitted curve in the direction sought with a large enough effect in the repeat runs; inconclusive = weak or mixed curves; inactive = no such curve, though single readings can be large; an effect the other way counts as inactive or inconclusive.
Tests used:
[1] = qHTS assay for small molecule agonists of the p53 signaling pathway (AID 651631; calls by dose curve; note: nearly all actives have a fitted effect of over 15% in size; note: potency is the fitted concentration of half-maximal effect)
Method in brief: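 HCT-116 cells carrying a stable p53 response element–beta-lactamase reporter were plated, rested 5 h at 37 °C, then exposed to compound in DMSO for 16 h at 37 °C; reporter activity was read as FRET substrate fluorescence after 2 h at room temperature.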

[2] = qHTS assay for small molecule agonists of the p53 signaling pathway - cell viability (AID 651633; calls by dose curve; note: series mostly up to about 83 µM; nearly all actives have a fitted effect of over 30% in size)
Method in brief: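 p53RE-bla cells, seeded at 4,000 per well and rested 5 h at 37 C/5% CO2, received compounds in DMSO for 16 h at 37 C. CellTiter-Glo was then added, and luminescence was read after 30 min at room temperature to gauge cytotoxicity.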

[3] = qHTS assay for small molecules that induce genotoxicity in human embryonic kidney cells expressing luciferase-tagged ATAD5 - cell viability (AID 651634; calls by dose curve; note: nearly all actives have a fitted effect of over 25% in size; note: potency is the fitted concentration of half-maximal effect)
Method in brief: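 Cytotoxicity counter-readout: after 15.5 hr compound treatment at 37C, live-cell protease activity in ATAD5-luciferase HEK293T cells measured by CellTiter-Fluor fluorescence, 30 min development at 37C.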

[4] = qHTS assay for small molecule disruptors of the mitochondrial membrane potential - cell viability (AID 720634; calls by dose curve;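 note: human HepG2 liver cancer cells; series mostly up to about 83 µM; nearly all actives have a fitted effect of over 20% in size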)
Method in brief: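 Cytotoxicity was quantified from ATP content by CellTiter-Glo luminescence in the same wells as the MMP dye read-out. HepG2 (2,000 cells/well) were plated overnight and exposed to compounds for 1 hr at 37 C.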

[5] = qHTS assay for small molecule disruptors of the mitochondrial membrane potential (AID 720635); note: potency is the fitted concentration of half-maximal effect
Method in brief: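 HepG2 cells (2,000/well) attached overnight at 37C, then took compound for 1 hr at 37C, 5% CO2. Mito-MPS dye was added for 30 min; fluorescence was read at 490/535 nm (monomers) and 540/590 nm (aggregates).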

[6] = qHTS assay to test for compound auto fluorescence at 590 nm (red) in HepG2 cells (AID 720674)
Method in brief: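 Intrinsic compound fluorescence in the red window (Ex/Em 540/590 nm) is measured in attached HepG2 cells exposed for 1 hr, DMSO vehicle as baseline, benchmarked to Rose Bengal sodium.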

[7] = qHTS assay to test for compound auto fluorescence at 535 nm (green) in HepG2 cells (AID 720675)
[8] = qHTS assay to test for compound auto fluorescence at 460 nm (blue) in HEK293 cells (AID 720678)
Method in brief: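 Triamterene serves as the blue fluorophore standard. Compound signal at 405/460 nm is read in HEK293 wells (2,000 cells, 10% dialyzed FBS) after overnight treatment at 37C.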

[9] = qHTS assay to test for compound auto fluorescence at 590 nm (red) in HEK293 cells (AID 720679)
Method in brief: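 We plated HEK293 cells in 10% dialyzed FBS medium, let them adhere for 4-5 hr, then added 23 nL compound. Overnight at 37C and 5% CO2 preceded fluorescence measurement at 540/590nm.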

[10] = qHTS assay to test for compound auto fluorescence at 535 nm (green) in HEK293 cells (AID 720680)
[11] = qHTS assay to test for compound auto fluorescence at 460 nm (blue) in HEK293 cell free culture (AID 720681)
Method in brief: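 Test compounds were pinned into cell-free culture medium (DMEM with 10% FBS) and fluorescence was read directly at Ex/Em 405/460 nm. Signals were expressed as fluorescence equivalents of triamterene, with DMSO vehicle as control.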

[12] = qHTS assay to test for compound auto fluorescence at 535 nm (green) in HEK293 cell free culture (AID 720682)
Method in brief: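 Read-out: 485/535 nm fluorescence intensity, calibrated against fluorescein. Medium only (DMEM + 10% FBS, no cells); test compound or DMSO vehicle added by pintool before plate reading.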

[13] = qHTS assay to test for compound auto fluorescence at 590 nm (red) in HepG2 cell free culture (AID 720684)
Method in brief: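 Readout: intrinsic compound fluorescence at 590 nm emission after 540 nm excitation, scaled to Rose Bengal sodium. Matrix was cell-free MEM with 10% FBS; DMSO vehicle wells served as control.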

[14] = qHTS assay to test for compound auto fluorescence at 460 nm (blue) in HepG2 cell free culture (AID 720685)
Method in brief: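 Cell-free plates of MEM plus 10% FBS received 23 nL compound or DMSO vehicle; blue-channel (405/460 nm) intensity scored against triamterene as reference fluorophore.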

[15] = qHTS assay to test for compound auto fluorescence at 535 nm (green) in HepG2 cell free culture (AID 720686)
[16] = qHTS assay to test for compound auto fluorescence at 460 nm (blue) in HepG2 cells (AID 720687)
Method in brief: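 Cells (2,000/well in MEM with 10% FBS) attached overnight at 37 C, then were exposed to compound or DMSO for 1 hr at 37 C, 5% CO2. Fluorescence read at Ex/Em 405/460 nm, expressed as triamterene-equivalent signal.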

[17] = biological target: Glucocorticoid receptor (Homo sapiens) (UniProt P04150); assay: qHTS assay to identify small molecule agonists of the glucocorticoid receptor (GR) signaling pathway (AID 720691; active = well fitted activation curve with a large enough effect in the signal ratio in the repeat runs, not every such curve was filed as active; the % refers to the signal ratio)
Method in brief: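 Agonist-mode qHTS in HeLa cells stably expressing a glucocorticoid-response-element beta-lactamase reporter. Fluorescence intensity read with FRET substrate (2 h, room temperature) after 18 h compound treatment at 37 C.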

[18] = qHTS assay for small molecules that induce genotoxicity in human embryonic kidney cells expressing luciferase-tagged ATAD5 (AID 651632); note: nearly all actives have a fitted effect of over 15% in size; note: potency is the fitted concentration of half-maximal effect
Method in brief: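 A rise in luciferase signal from ATAD5-tagged HEK293T cells marks genetic stress. Cells were exposed to compounds for 16 hr at 37C, 5% CO2, then luciferase was quantified after a 30 min room-temperature incubation with Amplite.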

[19] = qHTS assay to test for compound auto fluorescence at 590 nm (red) in HEK293 cell free culture (AID 720683)
Method in brief: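 Tox21 10K library compounds were pinned into cell-free DMEM with 10% FBS and fluorescence was read at excitation 540 nm. Activity is expressed as Rose Bengal sodium equivalency.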

[20] = biological target: Glucocorticoid receptor (Homo sapiens) (UniProt P04150); assay: qHTS assay to identify small molecule antagonists of the glucocorticoid receptor (GR) signaling pathway (AID 720692; active = well fitted inhibition curve with a large enough effect in the signal ratio in the repeat runs, not every such curve was filed as active; the % refers to the signal ratio)
Method in brief: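 Inhibition of dexamethasone-driven (5 nM final) beta-lactamase expression was measured in GRE-reporter HeLa cells over 18 h at 37C. Fluorescence was read after 2 h with the B/G FRET substrate at room temperature.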

Measured: Potency

Sequence of Glucocorticoid receptor (Homo sapiens) (P04150 whole entry, looked up): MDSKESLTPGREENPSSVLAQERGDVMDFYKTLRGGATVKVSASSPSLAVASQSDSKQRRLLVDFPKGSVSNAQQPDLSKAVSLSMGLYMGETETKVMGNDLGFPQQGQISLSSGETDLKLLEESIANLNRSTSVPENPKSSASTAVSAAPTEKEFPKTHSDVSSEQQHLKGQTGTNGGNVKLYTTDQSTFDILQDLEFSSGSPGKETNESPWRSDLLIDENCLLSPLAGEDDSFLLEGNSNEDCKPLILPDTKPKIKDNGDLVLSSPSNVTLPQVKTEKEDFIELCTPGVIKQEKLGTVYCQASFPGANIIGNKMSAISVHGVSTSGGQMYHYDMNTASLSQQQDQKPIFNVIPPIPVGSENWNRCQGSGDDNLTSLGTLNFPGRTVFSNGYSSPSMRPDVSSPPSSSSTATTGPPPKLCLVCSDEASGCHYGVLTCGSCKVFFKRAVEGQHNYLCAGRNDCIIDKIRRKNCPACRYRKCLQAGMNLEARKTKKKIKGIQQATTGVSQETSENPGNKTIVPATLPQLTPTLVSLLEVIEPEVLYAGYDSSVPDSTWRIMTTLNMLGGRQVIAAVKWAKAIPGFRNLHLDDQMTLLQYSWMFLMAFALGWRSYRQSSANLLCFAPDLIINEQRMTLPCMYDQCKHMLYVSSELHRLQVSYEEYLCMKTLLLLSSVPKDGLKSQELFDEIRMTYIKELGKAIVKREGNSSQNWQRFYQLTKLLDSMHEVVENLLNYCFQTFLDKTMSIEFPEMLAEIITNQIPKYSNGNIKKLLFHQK

CCO[Si](C)(CCCOCC1CO1)OCC (stereo not drawn)
not listed: [18] | [19] | [20]
inactive: all other assays above

Nc1ccc(N=Nc2ccc(N)cc2)cc1
active: [18] 5.44 µM | [5] 6.85 µM
not listed: [3] | [11] | [15] | [17] | [20]
inactive: all other assays above

FC(F)(F)C(F)(F)C(F)(F)C(F)(F)CCI
not listed: [3] | [10] | [15]
inactive: all other assays above

CC(C)(C)S
not listed: [3] | [11] | [20]
inactive: all other assays above

CC1CCc2nccnc21 (stereo not drawn)
not listed: [17] | [18] | [20]
inactive: all other assays above

CCN(Cc1cccc(S(=O)(=O)O)c1)c1ccc(C(=C2C=CC(=[N+](CC)Cc3cccc(S(=O)(=O)O)c3)C=C2)c2ccccc2S(=O)(=O)[O-])cc1
active: [3] 15.4 µM
not listed: [2] | [4] | [5] | [11] | [15] | [17] | [20]
inactive: all other assays above

O=C(NS(=O)(=O)/C=C/c1ccccc1)c1ccc(F)cc1Cl
active: [1] 21.7 µM | [18] 15.4 µM | [5] 68.6 µM
not listed: [3] | [9] | [17] | [20]
inactive: all other assays above

COc1ccc(N)c([N+](=O)[O-])c1
not listed: [3] | [8] | [15] | [20]
inactive: all other assays above
